# E-sel TNF inh = E-selectin induction blockers in HUVEC – imaging, immunofluorescence, high content, primary screen; HUVEC TNFa-induced E-selectin immunofluorescence; inhibition, % at 2 µM; 120,000 tested, 0.71% active; AID 1246, 2008;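 active means inhibition above the batch mean plus 3 SD, and confirmed as a hit on visual image review, cut at about 43% in these data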;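 further: 0% = TNF-stimulated DMSO wells and 100% = unstimulated control wells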
# HUVEC tox TNFa = cytotoxicity in TNFa-stimulated HUVEC, primary screen, cytotoxicity control for VCAM1 expression modulator project, imaging, Hoechst nuclei count. AID 848, 2007. HUVEC TNFalpha-stimulated, Hoechst cell count. 93,000 tested, 0.17% active. cell count reduction, % at 2 µM;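 active means cell count reduction exceeding the screen mean by over 5 SD, scaled to untreated wells per plate, cut at about 78% in these data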;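 further: cells counted after 24 h of TNF alpha exposure following the 1 h pretreatment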
# F-actin modifier = modifiers of F-actin cytoskeleton organization, primary screen, imaging, HUVEC, phalloidin staining, high-content imaging. 91,000 tested, 0.18% active. inhibition, % at 2 µM. AID 836, 2007. HUVEC TNFa F-actin phalloidin imaging;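 active means inhibition above the batch mean plus 3 SD and confirmed as a hit by visual image inspection, cut at about 30% in these data, passing the limit was not always enough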
# VCAM1 TNFa inh = inhibitors of TNFa-induced VCAM1 expression, primary screen, imaging, HUVEC, TNFa stimulus, immunofluorescence; HUVEC TNFa-induced VCAM-1 immunofluorescence, high-content imaging; inhibition, % at 2 µM; 95,000 tested, 0.48% active; AID 802, 2007;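 active means inhibition above the batch mean plus 3 SD, with images confirmed as a hit by eye, cut at about 37% in these data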;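 further: 0% = TNF-stimulated DMSO wells and 100% = unstimulated control wells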
# * marks the source's active call; other numbers are inactive results; ? = inconclusive; / = no result given. Compounds with a hit are over-represented: about 1% of the library has one in this group of screens.
SMILES,E-sel TNF inh,HUVEC tox TNFa,F-actin modifier,VCAM1 TNFa inh
O=c1[nH]c2cc(NCCO)c([N+](=O)[O-])cc2[nH]1,73*,/,/,/
CCN(CC)S(=O)(=O)c1ccc(-c2nnc(SCC(=O)Nc3ccc(OC)c(OC)c3)o2)cc1,4,-1,-3,-16
CC(=O)c1c(C(C)=O)c(C)n(NC(=O)c2cccnc2)c1C,/,-27,-3,12
Cc1ccc2cccc(Oc3ncnc4scc(-c5ccccc5)c34)c2n1,19,/,/,/
COc1ccc(CC(=O)N2CCN=C2SC)cc1,6,-31,5,3
O=C(C1CCC1)N1CCc2cc(S(=O)(=O)Nc3ccc4c(c3)OCCO4)ccc21,1,63,-34,83*
COc1ccc2nc(NC(=O)C(NS(=O)(=O)c3cccc4nsnc34)C(C)C)sc2c1 (stereo unspecified),1,86*,-9,13
COc1cc(/C=C(/C#N)C(=O)NCCc2c[nH]c3ccccc23)ccc1OCc1ccccc1F,-12,36,0,37*
OC1(c2cccc(C(F)(F)F)c2)CCN(c2ncnc3c2[nH]c2ccc(F)cc23)CC1,/,-11,7,54*
CSc1ccc(S(=O)(=O)Nc2ccc3c4c(cccc24)CC3)cc1,26,18,-46,44*
COc1ccc(CCNC(=O)CCCn2c(SCC(N)=O)nc3cc4c(cc3c2=O)OCO4)cc1OC,-13,/,/,/
COc1ccc(C2C(C#N)=C(SCC(=O)Nc3ccc(C)cc3)NC3=C2C(=O)CC(C)(C)C3)cc1 (stereo unspecified),66*,-6,6,-7
COc1ccc(-c2nnc(SCC(=O)N3CCN(c4ccccc4)CC3)o2)cc1OC,-15,/,/,/
CCOC(=O)c1sc2nc(CSc3nc4ccccc4n3CC)[nH]c(=O)c2c1C,77*,-4,-26,-10
CCOC(=O)C1=C(O)/C(=C/c2cn(CC(=O)NCC3CCCO3)c3ccccc23)SC1=Nc1ccc(C)cc1 (stereo unspecified),-15,24,20,89*
O=S(=O)(c1ccc(Oc2ccc(S(=O)(=O)N3CCOCC3)cc2)cc1)N1CCOCC1,-1,/,/,/
O=C1C2C3CC(C(Br)C3Br)C2C(=O)N1c1ccccn1 (stereo unspecified),-9,-9,-3,8
O=C(CCCCCN1C(=O)c2ccccc2C1=O)Nc1ccccc1,-1,-24,-2,9
COc1ccc(C(=O)c2ccc(N(C)C)cc2)c(OC)c1,/,-29,0,8
CCCCCOc1ccc(Br)cc1/C(C)=N/NC1=NCCN1,4,51,49*,48
CCOc1cc(C(=O)NCCCn2ccnc2)cc(OCC)c1OCC,88*,/,/,/
Cc1cc(N2CC(C(=O)O)CC2=O)ccc1Br (stereo unspecified),-12,92*,-8,62
O=C(NCc1ccco1)c1ccc(CS(=O)(=O)Cc2ccc(Cl)cc2)o1,/,79*,-10,93*
COC1(c2ccccc2)NC(=S)NN=C1c1ccccc1 (stereo unspecified),3,100*,?,?
Cc1cccc(NC(=O)CCSc2nc(C)cc(C)n2)c1,76*,5,-26,0
SMILES,E-sel TNF inh,HUVEC tox TNFa,F-actin modifier,VCAM1 TNFa inh
CC(=O)N[C@@H](Cc1c[nH]c2ccccc12)C(=O)OCC(=O)Nc1ccc(S(=O)(=O)N(C)C)cc1,75*,/,/,/
N#CCc1ccc(NS(=O)(=O)c2cccs2)cc1,64*,/,/,/
COc1ccccc1Cc1nc(-c2ccncc2)no1,77*,/,/,/
Cn1c(Oc2ccccc2NCc2cccc(Br)c2)cc(=O)n(C)c1=O,17,4,2,7
CCC(=O)Nc1ccc(C(=O)NCCCn2ccnc2)cc1,22,/,/,/
O=C(c1ccc(Cl)cc1)N1CCCCC(Cl)C1=O (stereo unspecified),-10,/,/,/
CCC(=O)N1CCc2cc(Br)cc(S(=O)(=O)NCc3ccco3)c21,79*,/,/,/
Nc1ccc2c3c(cccc13)CC2,/,-3,51*,20
NC(=S)N/N=C\c1ccc(-c2cccc(Cl)c2Cl)o1,1,49,-64,80*
Cc1ccccc1NC(=O)c1snc2c(=O)[nH]cnc12,-35,/,/,/
Cn1c(=O)c2c(nc(SCC(=O)NC34CC5CC(CC(C5)C3)C4)n2C)n(C)c1=O,68*,14,-16,1
Cc1ccc(N2C(=O)C3C4C=CC(CNC(=S)Nc5ccc(F)cc5)(O4)C3C2=O)cc1 (stereo unspecified),68*,/,/,/
CN(Cc1ccc(F)cc1)C(=O)COc1ccccc1-c1ccccc1,-34,/,/,/
Cc1cc(C)cc(NC(=O)c2ccc([N+](=O)[O-])o2)c1,76*,/,/,/
O=C(CO/N=C/c1ccccc1OC(F)F)NCc1cccs1,90*,/,/,/
CCOC(=O)C(C)Oc1cccc2c(=O)n(CC(=O)Nc3cccc(OC)c3)ccc12 (stereo unspecified),67*,-14,-18,5
Cc1ccc(OCc2ccc(C(=O)N3CCOCC3)cc2)cc1C,3,-30,16,5
Cc1cc([N+](=O)[O-])nn1CCCC(=O)Nc1sc2c(c1C(N)=O)CCCC2,-5,/,/,/
CCCSc1nc2c(=O)[nH][nH]c(=O)c2n1Cc1ccccc1,-28,0,-5,6
C/C(Cl)=C/Cn1c(NCCCn2ccnc2)nc2c1c(=O)[nH]c(=O)n2C,-13,-2,-20,5
CC(C)c1ccc(NC(=O)c2cccc(Br)c2)cc1,11,/,/,/
O=C(CCCCCN1C(=O)c2ccccc2C1=O)Nc1nccs1,7,69,-4,50*
CC1CC1c1ccc(/C=C(\C#N)C(=O)Nc2ccc(Cl)cc2)o1 (stereo unspecified),64*,/,/,/
O=C(CSc1ncccn1)N/N=C/c1ccccc1[N+](=O)[O-],-34,/,/,/
COc1cc(S(=O)(=O)NC2CCCC2)ccc1Cl,0,-24,-1,9
SMILES,E-sel TNF inh,HUVEC tox TNFa,F-actin modifier,VCAM1 TNFa inh
COc1ccc(CCNC(=O)CN(CCc2ccccc2)S(C)(=O)=O)cc1OC,25,/,/,/
CCOC(=O)C1CCCN(S(=O)(=O)c2cn(C)c(=O)n(C)c2=O)C1 (stereo unspecified),/,79*,-13,-24
Cc1cc(NC(=O)NC(=O)c2cccc(OC(F)(F)C(F)F)c2)n[nH]1,-14,12,-8,91*
Cc1noc(C)c1C(=O)NCCC1=CCCCC1,64*,-32,-8,-3
O=C(CCN1C(=O)C2C3C=CC(C3)C2C1=O)NCC1CCCO1 (stereo unspecified),/,-50,69*,10
COc1cc(NC(=O)c2ccc(COCC(F)(F)F)o2)cc(OC)c1OC,16,21,6,50*
Cc1noc(C)c1S(=O)(=O)Nc1ccc(C(=O)NC2CCCCC2C)cc1 (stereo unspecified),75*,-11,-30,1
CCn1c(=O)c2c(n3cnnc13)-c1ccccc1CC21CCCCC1,-3,-28,41*,-6
CCn1cc(C(=O)O)c(=O)c2cc(F)c(N3CCN(C(=S)NC(=O)c4ccc(Br)cc4)CC3)cc21,74*,/,/,/
O=C(Nc1cccc(-c2nc3cccnc3s2)c1)C1c2ccccc2Oc2ccccc21,-5,/,/,/
CCOc1c(C)cc2[nH]c(CCC(=O)O)nc2c1C,96*,/,/,/

# Compound activity: PubChem, Columbia University Molecular Screening Center
